# In ChEMBL document CHEMBL1157539, “Thousands of chemical starting points for antimalarial lead identification” (Nature, 2010):
# Assays:
# Assay type in all cases: functional
# Plasmodium falciparum [1] = assay: GSK_TCMDC: Inhibition of Plasmodium falciparum 3D7 in whole red blood cells, using parasite LDH activity as an index of growth. Test compounds present at 2uM
# Plasmodium falciparum [2] = assay: GSK_TCMDC: Inhibition of Plasmodium falciparum Dd2 in whole red blood cells, using parasite LDH activity as an index of growth. Test compounds present at 2uM
# HepG2 = assay: GSK_TCMDC: Percent inhibition of human HepG2 cell line. Test compounds present at 10uM.
SMILES,Inhibition (Plasmodium falciparum [1]) [%],Inhibition (Plasmodium falciparum [2]) [%],Inhibition (HepG2) [%]
CCN(Cc1ccc(-c2ccc(C(F)(F)F)cc2)cc1)C(=O)Cn1c(SCc2cccc(F)c2F)cc(=O)c2cc(CN3CCCCC3)ccc21.Cl,100,50,95
CC[C@H](C)CNC(=O)c1cncc(-c2cccc(CN(C)C3CCN(C)CC3)c2)c1.O=C(O)C(F)(F)F,100,59,9
O=C(/C=C/c1ccccc1)N1CCOC(CCN2CCC(c3ccccc3)CC2)(c2ccc(Cl)c(Cl)c2)C1 (centres undefined),89,63,4
COc1ccc2nc3cc(Cl)ccc3c(NCCCO)c2c1,100,100,32
O=C(Nc1cccc(-c2ccc(-c3nc4cc(C(F)(F)F)ccc4[nH]3)s2)c1)c1c[nH]cn1,89,36,55
Cc1cc(=NN=Cc2ccccc2F)c2cc(C(F)(F)F)ccc2[nH]1,100,67,5
Cc1ccc(NC(=O)c2ccc(N3CCN(c4ccncc4)CC3)cn2)cc1F.O=C(O)C(F)(F)F,98,77,2
Nc1nc(N)c2c(Oc3cccc4ccccc34)cccc2n1,96,10,42
COc1cc(CNCCCCCCNCc2cc(OC)cc3ccccc23)c2ccccc2c1.CS(=O)(=O)O,100,94,57
NC(=O)c1ccc(-n2cnc3cc(F)ccc32)cc1OCc1ccccc1C(F)(F)F.NC(=O)c1ccc(-n2cnc3ccc(F)cc32)cc1OCc1ccccc1C(F)(F)F,97,93,55
Fc1ccc(CNc2ncc(-c3ccsc3)c(-c3nccs3)n2)cc1,94,77,7
CCN(CC)CCOc1ccc(N(Cc2ccc(C(C)(C)C)cc2)C(=O)c2ccc(Cc3ccccc3)cc2)cc1OC.Cl,99,73,5
CN(Cc1ccc(C#N)cc1)C1CCN(c2cc(NC(=O)c3ccc(F)cc3)ccn2)CC1.O=C(O)C(F)(F)F,86,10,24
COc1ccc(Cn2c(Nc3cccc(C(F)(F)F)c3)nc3cc(C(=O)NC4CC4)cnc32)cc1Cl,94,96,0
CCC(=O)c1cc(C(=O)NCCc2cccc(OC)c2)ccc1OC,83,12,0
Cc1ccc(CNC(=N)NC(=O)c2nc(Cl)c(NCc3ccc(Cl)cc3)nc2N)c(C)c1,100,100,28
COc1ccc(C)cc1NC(=O)CSc1nc2cccnc2n1C1CCCCC1,89,78,14
COC(=O)c1cccc(CNCc2cccc(-c3ccc(-c4nc5cccc(C)c5[nH]4)cc3)c2)c1.O=C(O)C(F)(F)F,100,52,3
